Assay outcomes (PubChem)
rTrxR1 inhibitor: inhibitors of rat thioredoxin reductase 1 | O89049 | recombinant rTrxR1, NADPH fluorescence consumption, selenite substrate | Potency, µM (highest dose often 114 µM), inactives show top-dose activity change, negative = inhibition, most hits filed as inhibitors | 390,000 compounds, 1% hits | AID 588453; also: potency is read from the fitted curve at half-maximal effect; nearly all actives have a fitted effect of over 65% in size
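Rat TrxR1 (90 nM in the dispensed reagent) was pre-reduced with 400 uM NADPH for 5 min at room temperature, then incubated with compound for 15 min. After 400 uM selenite was added, NADPH fluorescence (Ex 340/Em 450 nm) was followed for 8 min.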
GALK inhibitor: galactokinase (human) inhibition. P51570. Potency, µM (top dose mostly 57.5 µM), for inactives: top-dose activity change, negative = inhibition, hits mostly inhibitors. 270,000 compounds, 0.007% hits. Purified GALK, Kinase-Glo residual ATP luminescence; also: potency is read from the fitted curve at half-maximal effect
Target sequence (P51570 whole entry, looked up): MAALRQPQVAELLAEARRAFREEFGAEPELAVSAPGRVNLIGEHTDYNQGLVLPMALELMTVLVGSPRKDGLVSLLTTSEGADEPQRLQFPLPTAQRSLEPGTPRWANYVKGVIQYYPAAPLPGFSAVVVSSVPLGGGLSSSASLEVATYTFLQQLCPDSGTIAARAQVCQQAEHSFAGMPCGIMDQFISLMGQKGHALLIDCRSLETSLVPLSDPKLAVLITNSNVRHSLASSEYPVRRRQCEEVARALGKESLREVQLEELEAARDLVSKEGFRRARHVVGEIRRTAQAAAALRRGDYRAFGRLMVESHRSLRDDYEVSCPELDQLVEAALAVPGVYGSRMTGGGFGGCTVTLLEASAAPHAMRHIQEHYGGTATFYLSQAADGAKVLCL
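GALK at 5 nM final was combined with compound, 35 uM ATP and 100 uM galactose in HEPES pH8.0 with MgCl2 and DTT. The reaction ran one hour at room temperature before luminescent ATP detection.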
PKM2 act: increases activity of human pyruvate kinase M2 | Potency, µM (doses to about 57.5 µM), inactives show at the top dose activation, usual class: activators | AID 1631 | purified PKM2, Kinase-Glo ATP luminescence, activation; response scale: 0% is enzyme alone, no compound | 260,000 compounds, 0.34% hits; also: potency is read from the fitted curve at half-maximal effect; nearly all actives have a fitted effect of over 55% in size
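hPK-M2, >95% pure; 0.1 mM ADP / 0.5 mM PEP final; imidazole pH7.2 buffer w/ 7 mM MgCl2, 50 mM KCl; 1 h RT; Kinase-Glo lum. Intermediate enzyme activity for dual inhibitor/activator qHTS.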
TrxR1 substrate: is turned over as a substrate by rat TrxR1 | O89049 | purified TrxR1 substrate turnover, NADPH consumption readout | Potency, µM (doses to about 114 µM), for inactives: at the top dose activity change, negative = substrate turnover | 390,000 compounds, 0.01% hits; also: potency is read from the fitted curve at half-maximal effect; nearly all actives have a fitted effect of over 50% in size
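Rat TrxR1, dispensed at 90 nM, was prereduced with 400 uM NADPH (final) for 5 min at ~22 deg C, then incubated with compound 15 min before 400 uM selenite. A first-read NADPH fluorescence drop versus no-compound background flagged substrates.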
PI4K2A block: blocks human PI4K2A kinase activity; Q9BTU6; AID 1346378; 420,000 compounds, 0.13% hits; purified PI4K2A, ADP-Glo luminescence, 1 h; active compounds read low; activity change, negative = inhibition, % at 76.9 µM; in the data active = activity change below about -50%; inconclusive = mostly about -30% to -49%;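 also: -100% = wells without enzyme as full effect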
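In this quantitative HTS, ADP production by PI4K2A was quantified luminescently after 1 h at ambient temperature; 100 microM adenosine served as plate-quality control.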
Numbers without * were called inactive; [ ] = dose if it differs, or a comment. Shown are actives, neighbours in structure and some others; about 1.2% of the full set was active somewhere. Unless noted, calls follow the shape of the dose curve; as a rule, active = well fitted curve in the direction sought with a large enough effect; inconclusive = small, poorly fitted or top-dose-only effect, or another doubt; inactive = no such curve, though single readings can be large; an effect the other way counts as inactive or inconclusive. Unless noted, % is scaled to controls: 0 for no effect and ±100 for the full control effect.

For Cn1c(=O)n(C)c2cc(N3CCOCC3)c(NS(=O)(=O)c3cccc(C#N)c3)cc21 the results were rTrxR1 inhibitor 17.2%[57.1 µM], TrxR1 substrate 7.2%[57.1 µM] and PI4K2A block -4.2.
`O=C(COc1ccccc1C(=O)NCc1ccccc1)Nc1ccc(I)cc1` gave PI4K2A block 0.0.
`COCCOC(=O)N(C)C[C@@H]1OCCCC[C@H](C)Oc2ccc(NC(=O)Nc3ccccc3)cc2C(=O)N([C@@H](C)CO)C[C@H]1C` gave PI4K2A block -0.3.
CCCOc1ccc(C(=O)CCNC(Cc2c[nH]c3ccccc23)C(=O)O)cc1 (stereo unspecified) was read as rTrxR1 inhibitor 1.78µM*, TrxR1 substrate 2.9% and PI4K2A block 28.1.
Screening Cc1sccc1C1C(C#N)=C(N)SC(N)=C1C#N returned GALK inhibitor -2.4% and PKM2 act 6.1%.
Screening Cc1cccc(NS(=O)(=O)c2ccc3c(c2)CCC(=O)N3)c1 returned rTrxR1 inhibitor 29.2%[57.1 µM], GALK inhibitor -1.9%, PKM2 act 3.98µM*, TrxR1 substrate 9.2%[57.1 µM] and PI4K2A block 2.4.
Screening CS(=O)(=O)Nc1cccc(C2=NN(S(=O)(=O)c3ccccc3)C(c3ccco3)C2)c1 (stereo unspecified) returned rTrxR1 inhibitor 0.5%, GALK inhibitor 7.0%, PKM2 act 22.4µM*, TrxR1 substrate -2.5% and PI4K2A block 5.4.
`COc1ccc(CNCC#Cc2ccccc2)cc1` gave PI4K2A block -6.8.
For NC(=O)CC(NC(=O)Cc1ccc(Cl)cc1)c1ccc(NCC2CC2)c([N+](=O)[O-])c1 (stereo unspecified) the results were rTrxR1 inhibitor -15.6%, GALK inhibitor -3.0%, PKM2 act 21.2%, TrxR1 substrate -10.5% and PI4K2A block 1.5.
For Cc1[nH]cnc1C(=O)N/N=C/c1c(Cl)cccc1Cl the results were rTrxR1 inhibitor -10.4%, GALK inhibitor 20.2%, TrxR1 substrate -12.0% and PI4K2A block -68.9*.
`Cn1c2cc(Br)sc2c2cnn(Cc3ccc(F)cc3F)c(=O)c21` gave rTrxR1 inhibitor 6.9%, TrxR1 substrate 0.1% and PI4K2A block -5.6.
N#Cc1ccccc1Cn1c(=O)n(CCCC(=O)NCc2ccc3c(c2)OCO3)c(=O)c2sccc21 was read as rTrxR1 inhibitor 2.4%, TrxR1 substrate -6.8% and PI4K2A block 5.3.
For CCCCCCCN(C(=O)CCl)c1cccc(C)c1 the results were rTrxR1 inhibitor 39.8µM*, GALK inhibitor -1.4%, PKM2 act -0.7%, TrxR1 substrate 3.8% and PI4K2A block 9.9.
For Cn1c(CNC(=O)CSc2nc(-c3ccccc3F)nc3cc(=O)[nH]n23)nc2ccccc21 the results were rTrxR1 inhibitor 8.2%[57.1 µM], TrxR1 substrate 1.7%[57.1 µM] and PI4K2A block -0.5.
For C#CC(=O)N(c1ccc(OC)c(OC)c1)C(C(=O)NC1CCCC1)c1cccs1 (stereo unspecified) the results were rTrxR1 inhibitor 3.16µM*, GALK inhibitor -5.0%, PKM2 act -11.0%, TrxR1 substrate 0.6% and PI4K2A block -11.2.
For O=C(CN1C(=O)NC2(CCCCC2)C1=O)Oc1ccc2ccc(=O)oc2c1 the results were rTrxR1 inhibitor 50.1µM*, TrxR1 substrate 378.7% and PI4K2A block 4.1.
`CN(C)S(=O)(=O)c1cccc(-n2sc3ccccc3c2=O)c1` gave rTrxR1 inhibitor 81.7%[57.1 µM], GALK inhibitor 6.5%, PKM2 act 2.82µM*, TrxR1 substrate -1.3%[57.1 µM] and PI4K2A block -7.1.
Screening CN(C)CCCNc1cc(N2CCN(C)CC2)ncn1 returned rTrxR1 inhibitor 7.4% and TrxR1 substrate -0.4%.
For CC(C)(C)OC(=O)NC(Cc1ccccc1)C(O)c1ccco1 (stereo unspecified) the results were rTrxR1 inhibitor -17.8% and TrxR1 substrate -0.8%.
For Cc1ccc([C@@H]2C3COCC=C3C(C#N)=C(N)C2(C#N)C#N)o1 (stereo partly specified) the results were rTrxR1 inhibitor 7.94µM*, GALK inhibitor 8.1%, PKM2 act 7.0%, TrxR1 substrate 18.7% and PI4K2A block -11.7.
Screening CCC[C@H]1[C@@H](NC(=S)Nc2ccccc2Cl)CC[C@@]23CCCN2C(=O)CCC[C@@H]13 returned PI4K2A block 16.5.
c1csc(CSc2nnc3sc4ccccc4n23)c1 was read as rTrxR1 inhibitor 10.9%[57.1 µM], GALK inhibitor -1.0%, PKM2 act 15.8µM*, TrxR1 substrate -6.8%[57.1 µM] and PI4K2A block -6.2.
`COC(=O)c1sc(NC(=O)c2ccc([N+](=O)[O-])o2)c(C#N)c1C` gave rTrxR1 inhibitor 14.1µM*, GALK inhibitor -0.7%, PKM2 act -16.3%, TrxR1 substrate inconclusive and PI4K2A block 3.4.
Screening Cc1cccc(C(=O)Nc2sc(C(=O)N3CCCC3)c(C)c2C#N)c1 returned rTrxR1 inhibitor 13.0%[57.1 µM], GALK inhibitor -4.3%, PKM2 act 3.0%, TrxR1 substrate 5.6%[57.1 µM] and PI4K2A block -75.1*.
`CCN(Cc1ccc(OC)c(F)c1)C(=O)CCl` gave rTrxR1 inhibitor 25.1µM*, GALK inhibitor 8.1%, PKM2 act -4.0%, TrxR1 substrate 2.8% and PI4K2A block 7.1.
`Cc1ccc(Cl)cc1N1CCN(C(=O)c2cnc(N3CCOCC3)c3ccccc23)CC1` gave rTrxR1 inhibitor 8.8%[57.1 µM], TrxR1 substrate -2.5%[57.1 µM] and PI4K2A block -0.6.
`COC(=O)C1CCN(c2cc(=O)n(-c3ccc(OC)cc3)c(=O)[nH]2)CC1` gave rTrxR1 inhibitor 28.2µM*, GALK inhibitor 1.9%, PKM2 act 2.8%, TrxR1 substrate 6.2%[57.1 µM] and PI4K2A block 2.9.
Screening Nc1cccnc1Sc1cccc(Cl)c1 returned rTrxR1 inhibitor 10µM*, PKM2 act 12.9%, TrxR1 substrate 19.2% and PI4K2A block -69.3*.
For CNc1ccc(C(=O)OCC(=O)NC(=O)NC2CCCCC2)cc1[N+](=O)[O-] the results were rTrxR1 inhibitor 19.4%, TrxR1 substrate -0.9% and PI4K2A block 7.4.
Cn1c(=O)oc2cc(S(=O)(=O)Nc3ccc(O)cc3)ccc21 was read as rTrxR1 inhibitor 11.4%, GALK inhibitor 1.9%, PKM2 act 8.91µM*, TrxR1 substrate -0.7% and PI4K2A block -1.0.
Cc1ccc(/C=C2\CCC3=C2OC(N)=C(C#N)C3c2ccc(C)cc2)cc1 (stereo unspecified) was read as rTrxR1 inhibitor 50.1µM*, GALK inhibitor 2.6%, PKM2 act -1.8%, TrxR1 substrate -9.4% and PI4K2A block 33.7.
Screening C#CC(=O)N(c1cccc(OC)c1)C(C(=O)NC1CCCC1)c1cccs1 (stereo unspecified) returned rTrxR1 inhibitor inconclusive, GALK inhibitor -1.6%, PKM2 act -0.9%, TrxR1 substrate 11.1% and PI4K2A block -7.8.
Cc1c(Cl)sn(-c2ccc(Cl)cc2)c1=O was read as rTrxR1 inhibitor 5.01µM*, GALK inhibitor -1.7%, PKM2 act -4.4%, TrxR1 substrate -11.6% and PI4K2A block 0.3.
